Assay outcomes (PubChem BioAssay)
Sampled rows, rich in hits. Any-hit rate of the full collection: about 0.37%.
PTAP TSG101 blk = qHTS Assay for Iinhibitors of HIV-1 Budding by Blocking the Interaction of PTAP/TSG101. AID 493005, 2010. 340,000 tested, under 10 active. Fluorescence polarization, FITC-PTAP peptide / Tsg101 binding. Tumor susceptibility gene 101 protein (Homo sapiens), Q99816. Potency, µM (titrated, usually from 115 µM), actives largely listed as inhibitors; active = well fitted inhibition curve with a large enough effect in the main read-out, with a control signal flat, not every such curve was filed as active; inconclusive = small, poorly fitted or top-dose-only effect, or effect the other way, or a change in a side signal; inactive = no such curve, though single readings can be large or run the other way
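FP read-out: FITC-PTAP peptide, 50 nM final, binding Tsg101 binding domain, 10 uM final; 20 min, r.t.; 10 mM HEPES pH 7.5, 0.15 M NaCl, 0.01% Tween 20, 3 mM EDTA, 0.1 mM TCEP.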
S-ASM inh = Inhibitors of Secretory Acid Sphingomyelinase (S-ASM): qHTS. AID 504937, 2011. Sphingomyelin phosphodiesterase (Homo sapiens), P17405. placental ASM, HMU-PC fluorogenic substrate, 60 min. hit rate 0.006% among 340,000. Potency, µM (titrated, usually from 57.5 µM), usual class: inhibitors
Target sequence (P17405 47-631 limits assumed): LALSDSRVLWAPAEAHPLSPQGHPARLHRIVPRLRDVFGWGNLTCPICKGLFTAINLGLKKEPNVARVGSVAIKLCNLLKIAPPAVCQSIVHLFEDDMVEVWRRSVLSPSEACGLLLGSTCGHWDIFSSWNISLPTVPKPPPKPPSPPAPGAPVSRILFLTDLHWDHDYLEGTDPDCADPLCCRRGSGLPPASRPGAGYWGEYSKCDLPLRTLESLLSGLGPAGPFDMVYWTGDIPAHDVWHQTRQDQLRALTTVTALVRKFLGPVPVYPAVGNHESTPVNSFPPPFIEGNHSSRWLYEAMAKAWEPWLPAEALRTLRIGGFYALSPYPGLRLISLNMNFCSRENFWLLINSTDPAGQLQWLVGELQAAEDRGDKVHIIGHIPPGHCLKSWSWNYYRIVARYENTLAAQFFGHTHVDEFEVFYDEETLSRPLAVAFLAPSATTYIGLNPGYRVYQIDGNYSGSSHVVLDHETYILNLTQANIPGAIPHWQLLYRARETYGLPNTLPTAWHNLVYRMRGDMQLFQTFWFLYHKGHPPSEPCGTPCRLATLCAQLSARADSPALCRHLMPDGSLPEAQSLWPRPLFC
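qHTS format. ASM enzyme prepared from human placenta hydrolyses the fluorogenic substrate HMU-PC0 (9 uM final) over 60 min at 37 °C after a 10 min compound preincubation.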
TRPV1 PAM = HTS Assay for Compounds that Act as Potentiators of the Vanilloid Receptor 1; potentiation, % at 8.33 µM; TRPV1-expressing cells, Fluo-8 calcium influx, capsaicin EC20 potentiation; Transient receptor potential cation channel subfamily V member 1 (Homo sapiens), Q8NER1; hit rate 0.02% among 320,000; AID 540277, 2011; in the data active = potentiation above about 80%; inconclusive = between about 30% and that limit
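Fluo-8 calcium influx in TRPV1-expressing cells, kinetic read (ex 480/em 520 nm). Compound added and read 3 min for agonist activity, followed by capsaicin at EC20 final and 2 min further read for enhancement.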
AT treatment = qHTS Assay for Identifying a Potential Treatment of Ataxia-Telangiectasia; F2112 A-T fibroblasts, KAP-1 phosphorylation AlphaLISA; neocarzinostatin DNA damage 30 min before lysis; AID 485349, 2010; Potency, µM (titrated, usually from 57.5 µM), actives largely listed as activators; hit rate 0.19% among 320,000; also: nearly all actives have a fitted effect of over 45% in size
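hTERT-immortalized A-T patient fibroblasts (F2112), 500 cells/well in OPTI-MEM, 1% FBS, got compounds for 60 min, then NCS for 30 min at 37C. Lysates were then assayed for phospho-KAP-1 by AlphaLISA (anti-pKAP1 donor, anti-KAP1 acceptor beads), 6 hr at 25C.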
TRPV1 agonist = HTS Assay for Compounds that Act as Agonists of the Vanilloid Receptor 1 | Transient receptor potential cation channel subfamily V member 1 (Homo sapiens), Q8NER1 | TRPV1-expressing cells, Fluo-8 calcium influx, agonist mode | activation, % at 8.33 µM | hit rate 0.19% among 320,000 | AID 540275, 2011; in the data active = activation above about 80%; inconclusive = between about 30% and that limit
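Fluo-8 calcium influx in TRPV1-expressing cells, kinetic read (ex 480/em 520 nm). Compound added and read 3 min for agonist activity, followed by capsaicin at EC20 final and 2 min further read for enhancement.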
Large screens that a line does not name were inactive. Unless noted, calls follow the shape of the dose curve; as a rule, active = well fitted curve in the direction sought with a large enough effect; inconclusive = small, poorly fitted or top-dose-only effect, or another doubt; inactive = no such curve, though single readings can be large; an effect the other way counts as inactive or inconclusive.

Oc1ccc(CNc2cccc(C(F)(F)F)c2)c2cccnc12	none (no result: PTAP TSG101 blk, S-ASM inh, TRPV1 PAM, TRPV1 agonist)
CC(C)CCNC(=O)c1c[nH]c2ccc(S(=O)(=O)N3CCOCC3)cc2c1=O	TRPV1 agonist 82
COc1ccc(C2C(C(=O)N3CCN(c4ccccc4)CC3)c3ccccc3C(=O)N2C)cc1 (stereo not drawn)	none
Cc1ccc(NC(=O)c2ccsc2)cc1NS(C)(=O)=O	none
O=C(COC(=O)c1cn(-c2ccccc2)nc1-c1cccnc1)NC1CC1	none
O=C(CCS(=O)(=O)c1ccccc1)N(Cc1cccnc1)c1nc2c(Cl)cccc2s1	none (no result: PTAP TSG101 blk, S-ASM inh, AT treatment)
Cc1ccc(N2C(=O)c3cccc4c(N)ccc(c34)C2=O)c2cccnc12	PTAP TSG101 blk inconclusive, TRPV1 agonist 94
COc1ccccc1[C@H]1C(c2cccc(Cl)c2)=NN(c2ccccc2)[C@@H]1CO	AT treatment 10µM (no result: TRPV1 PAM, TRPV1 agonist)
CCOc1ccc2nc(NC(=O)CSCC(=O)Nc3cc(C)on3)sc2c1	none
Cc1cc(C(=O)NNC(=O)c2ccc(C(F)(F)F)cc2)no1	none
CC(=O)N[C@@H](Cc1ccc(O)cc1)C(=O)N[C@H](C(=O)N[C@@H](C)C(=O)N[C@H](C#N)CC(=O)O)C(C)C	none (no result: PTAP TSG101 blk, S-ASM inh, TRPV1 PAM, TRPV1 agonist)
COc1ccc(NC(=O)c2oc3ccccc3c2CSC)cn1	TRPV1 agonist inconclusive
COC(=O)c1cn(NC(=O)c2ccc(OC)c(OC)c2)c(=O)c2ccccc12	TRPV1 PAM inconclusive
CCc1ccc2oc(C(=O)Nc3cccnc3)c(C)c2c1	TRPV1 agonist 89
S=C(Nc1ccccc1Cl)N(Cc1ccccc1)Cc1ccccn1	TRPV1 PAM 132
COc1ccc(CCNC(=O)NC(C(F)(F)F)C(F)(F)F)cc1OC	none
Cc1ccc(-n2nc(C)c3c(C)c(CCC(=O)NCc4ccccc4)c(C)nc32)cc1	TRPV1 agonist 82
CC(C)(C)c1ccc(/C=C/C(=O)Nc2ccncc2)cc1	TRPV1 agonist 96
COc1cc(CCC(O)CC(=O)CCc2ccccc2)ccc1O (stereo not drawn)	TRPV1 agonist 84
CCCn1c(SC(C)C(=O)N2CCOCC2)nc2ccc(Br)cc2c1=O (stereo not drawn)	TRPV1 agonist 83
CCC(=O)N(C)CCc1cc2c(c(OC)c1/C=N/Nc1ccc(C(=O)O)cc1)OCO2	AT treatment 40µM
Cc1c(O)ccc2cc(S(=O)(=O)c3ccccc3)c(=O)oc12	AT treatment 13µM
OC1(C#CCCN2CCCCC2)c2ccccc2-c2ccccc21	none
COc1ccc(C2Nc3ccccc3C(=O)N2Cc2ccccc2)cc1COc1ccc(Cl)cc1Cl (stereo not drawn)	none (no result: PTAP TSG101 blk, S-ASM inh)
Cc1cc(C)c2c(c1)C1C=CCC1C(C(=O)O)N2 (stereo not drawn)	none (no result: PTAP TSG101 blk, S-ASM inh, AT treatment)
CCCCNC(=O)OCCNC(=O)NC	none
C/C(=N\Nc1ncnc2sc(C)c(C)c12)c1ccccn1	TRPV1 agonist 88
CCOC(=O)c1c(-c2ccccc2)oc2ccc(OCC(O)CNCCN(C)C)cc12 (stereo not drawn)	AT treatment 40µM
O=C1c2cccc(NCCCNCCO)c2C(=O)c2cccc(NCCCNCCO)c21	none (no result: TRPV1 PAM, AT treatment, TRPV1 agonist)
O=C1CCCC2=C1C1O[C@](CCCCN3C(=O)c4ccccc4C3=O)(Cc3c1ccc1ccccc31)O2	none (no result: PTAP TSG101 blk, S-ASM inh)
CC(C)CC1Nc2ncnc(N3CCN(c4ccccn4)CC3)c2N(Cc2ccc(Br)cc2)C1=O (stereo not drawn)	TRPV1 agonist inconclusive
CC12CCC(C(=O)NNc3ccc([N+](=O)[O-])cc3)(OC1=O)C2(C)C (stereo not drawn)	AT treatment 10µM
CC(=O)Nc1ccc(C2CC(c3ccc(Cl)cc3)=NN2c2ccccc2)cc1 (stereo not drawn)	AT treatment 25µM
Cc1ccc(SCCNC(=O)c2ccccc2F)cc1	TRPV1 agonist 80
C=C(C)c1cccc(C(C)(C)NC(=O)Nc2cccnc2)c1	TRPV1 PAM inconclusive, TRPV1 agonist 98
COc1cc2ccccc2nn1	none
OC1(CC#CCN2CCCCC2)c2ccccc2-c2ccccc21	AT treatment 3.5µM
CC(C)(C)c1ccc(NC(=O)c2ccsc2)cc1	TRPV1 agonist 83
